# The full list was thinned out, with hits kept by preference.
# TTR transcr act – TTR transcription activators in neuroblastoma reporter cells, primary screen, cell-based, luminescence, SH-SY5Y, TTR promoter Gaussia luciferase | 100% = recombinant luciferase protein wells | activation, % at 16.7 µM | actives 1.3% (n = 92,000) | AID 1117267, 2014;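 active = activation above the mean of all tested compounds plus 3 SD, cut at about 9.5% in these data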;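 also: cells exposed to compounds for one day before reading; 0% = median of all test compound wells on the plate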
# HuH7 TTR inh – TTR promoter reporter inhibitors in hepatoma cells, counter-screen for TTR transcription activator project, cell-based, luminescence, HuH7 hepatoma; HuH7 TTR promoter-Gaussia luciferase reporter; AID 1117279, 2014; inhibition, % at 16.7 µM; actives 4% (n = 1,100); shares compounds with TTR transcr act;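 active = average inhibition above the solvent-only control wells' mean plus 3 SD, cut at about 15% in these data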;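 also: 0% = cells with DMSO only and 100% = cells with inhibitor control FD; inhibitors lower well luminescence so higher value means more inhibition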
# TTR up confirm – TTR transcription activators, retest, confirmation, cell-based, luminescence, SH-SY5Y, triplicate; shares compounds with TTR transcr act; 1,100 tested, under 10 active; activation, % at 16.7 µM; SHSY5Y TTR promoter Gaussia luciferase; 100% = purified Lucia enzyme wells, no cells;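 active = mean activation above a set limit taken from the earlier primary screen, cut at about 11% in these data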;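 also: 0% = DMSO-treated cells and 100% = recombinant Lucia luciferase without cells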
# * hit, by the source's call.
SMILES,TTR transcr act,others
CC1CCN(C(=O)c2ccc(COc3ccccc3Cl)o2)CC1,-3.5,
COc1cccc2cc(C(C)N(CCCN3CCOCC3)C(=S)Nc3c(C)cccc3C)oc12 (stereo unspecified),0.6,
O=C(CSc1ccccn1)N1CCN(c2ncc(C(F)(F)F)cc2Cl)CC1,1.5,
O=C(Cc1cccs1)Nc1nc(-c2ccc(F)cc2F)cs1,-4.3,
CCCCN(C)S(=O)(=O)c1c(C)[nH]c(=O)[nH]c1=O,-0.4,
CCCn1c(SCC(=O)N2CCc3ccccc32)nnc1-c1ccco1,-1.6,
COc1ccc(CNC(=O)C(OC(=O)c2ccco2)c2ccccc2F)cc1 (stereo unspecified),-1.9,
Cc1cc([N+](=O)[O-])nn1CC(=O)Nc1ccc(F)cc1,0.8,
CC1CCC(=O)N(CCSc2ccccc2)CC1 (stereo unspecified),-3.3,
O=Cc1c(NCCc2ccc(F)cc2)c2ccccc2[nH]c1=O,-0.1,
Cc1ccc(C(=O)OCCN2CCN(c3ncc(C(F)(F)F)cc3Cl)CC2)cc1,0.0,
CCOC(=O)c1ccc(NC(=O)Nc2ccc3c4c(cccc24)C(=O)N3CC)cc1,-2.0,
CC1CCN(CCc2nc3cc(NS(=O)(=O)c4ccc(F)cc4)ccc3n2C)CC1,2.0,
CCc1ccccc1NC(=O)C1CCCN1S(=O)(=O)c1ccc2c(c1)n(C)c(=O)c(=O)n2C (stereo unspecified),17.6*,HuH7 TTR inh=-14.9;TTR up confirm=-0.1
Cc1ccc(CNc2nc(NCc3ccccc3)nc3ccsc23)c(C)c1,-2.7,
C[C@@H]1CCCN1c1ccc2c(c1)O[C@@H]1CCN(C1)S2(=O)=O,-1.4,
COCC1CCN(C(=O)c2ccc3oc(CCc4ccccc4)nc3c2)C1 (stereo unspecified),1.9,
Cc1ccc(CS(=O)(=O)c2nsc(C)c2C#N)cc1,19.2*,HuH7 TTR inh=-2.9;TTR up confirm=-0.2
O=C(CN1CCN(C(=O)c2ccccc2)CC1)NC(=O)NCCC1=CCCCC1,1.1,
COC(=O)CN(c1ccc(C(C)C)cc1)S(=O)(=O)c1c(C)[nH]c(=O)[nH]c1=O,2.8,
COc1ccc(-n2cc(-c3ccc(OC(F)F)cc3)[n+]3c2CCCCC3)cc1,-0.5,
Cc1ccc(C)c(OCC(=O)Nc2cc(C)on2)c1,0.5,
Cc1ccc(-c2nc3ncccn3c2NC(=O)Nc2ccc(OC(F)(F)F)cc2)cc1,4.0,
O=C(NC(=S)N1CCOCC1)C12CCC3CC(CC(C3)C1)C2,2.5,
Cn1c(N)c(NC(=S)NC2CCCCC2)c(=O)n(C)c1=O,-1.3,
SMILES,TTR transcr act,others
COc1ccc(NC(=S)N2CCN(C(c3ccccc3)c3ccccc3)CC2)c(OC)c1,-4.0,
CCOc1ccccc1N1CCN(C(=S)NC(=O)C23CC4CC(CC(C4)C2)C3)CC1,9.7*,HuH7 TTR inh=-21.6;TTR up confirm=0.3
S=c1[nH]ncn1/N=C/c1ccccc1,17.5*,HuH7 TTR inh=-4.6;TTR up confirm=-0.4
COc1ccc(C)cc1NC(=O)COC(=O)C1CCN(C(=O)c2ccc(Cl)cc2)CC1,14.7*,HuH7 TTR inh=-10.9;TTR up confirm=1.1
O=C1NC[C@H](Cc2ccccc2)N(C[C@H]2CCCN2C[C@H](Cc2ccccc2)N2C[C@H](Cc3ccccc3)N(CC3CCCCC3)C(=O)C2=O)C1=O,0.4,
CC(C)CNC(=O)C1(C)CCCN1C(=O)c1ccc2ccccc2n1 (stereo unspecified),0.0,
S=c1[nH]nc(-c2cc(-c3ccccc3)n[nH]2)n1/N=C/c1ccc(Cl)cc1,0.6,
Cc1cc(C(=O)O)c(C)n1Cc1ccncc1,-0.7,
COc1ccc(C(=O)NNC(=O)Cn2nnc(-c3ccc(OC)c(OC)c3)n2)cc1,-0.5,
NC(=O)CCSC(=S)N1CCOCC1,0.3,
CCOc1ccccc1NC(=O)C1CCCN1S(=O)(=O)c1ccc2c(c1)C(C)(C)C(=O)N2C (stereo unspecified),11.8*,HuH7 TTR inh=-15.3;TTR up confirm=0.4
OC(COc1ccc(Cl)cc1)CSc1ccccn1 (stereo unspecified),-2.0,
COc1ccc(-n2c(C)cc(C(=O)COC(=O)c3cc(NC(=O)c4cccs4)c(OC)c(OC)c3)c2C)cc1,9.8*,HuH7 TTR inh=-12.1;TTR up confirm=-0.3
Nc1nnnn1CC(=O)N/N=C/c1cccs1,36.3*,HuH7 TTR inh=-8.0;TTR up confirm=0.6
Cn1cnc([N+](=O)[O-])c1Sc1ncnc2nc[nH]c12,2.0,
CCCNC(=O)c1ccc(N2CCC3(CC2)CC(c2ccccc2)=NO3)c(NC(=O)c2cccc(OC)c2)c1,-2.8,
O=[N+]([O-])c1ccc(NCc2ccc(Cl)cc2)nc1,-0.3,
COc1ccc(NC(=S)NNC(=O)c2cccs2)cc1,0.8,
CN(C)CCCNC(=O)c1cc2sc3ccccc3c2s1,1.5,
O=C(Nc1ccccc1)N1N=C(c2cccs2)CC1c1cccs1 (stereo unspecified),-2.7,
O=C(Nc1ccc(F)cc1)c1ccccc1NC(=O)C1CCCCC1C(=O)O (stereo unspecified),-0.8,
O=C(c1ccccc1)N1CCN(Cc2cccc(Oc3ccccc3)c2)CC1,-1.9,
O=C1CCCc2c1nc(-c1ccc(F)cc1)n2O,8.6,
COC(=O)c1ccc(NC(=O)c2cn(-c3cccc(C)n3)cn2)cc1,29.8*,HuH7 TTR inh=-10.7;TTR up confirm=-0.2
C/C(=N\NC(=O)CSc1nc2ccccc2s1)c1cccnc1,2.2,
SMILES,TTR transcr act,others
COc1cccc(C(=O)Nc2nc(-c3ccncc3)cs2)c1,-0.9,
O=C(Nc1nc2ccccc2s1)c1cccc(S(=O)(=O)N2CCc3ccccc32)c1,-1.9,
CC(C)c1nc(C(N)=O)c2[nH]c(=O)n(-c3ccc(F)cc3)c2n1,9.8*,HuH7 TTR inh=-8.1;TTR up confirm=-1.5
C=CCNC(=S)Nc1sc2c(c1C(=O)OCC)CC(C)(CC)OC2 (stereo unspecified),0.2,
C/C=C/C(=O)OCC(=O)Nc1ccc(OC)c(Cl)c1,11.8*,HuH7 TTR inh=-10.4;TTR up confirm=0.7
O=C(CSc1oc(-c2ccco2)nc1S(=O)(=O)c1ccccc1)NCC1CCCO1 (stereo unspecified),11.7*,HuH7 TTR inh=-6.9;TTR up confirm=-0.1
O=C(Cc1nnc(NC(=O)Nc2ccc(F)cc2)s1)Nc1ccccc1,3.2,
O=C(CSc1cccc[n+]1[O-])c1cc(Cl)ccc1Cl,9.9*,HuH7 TTR inh=-8.6;TTR up confirm=-0.2
O=C(NCc1ccc(OC(F)(F)F)cc1)c1cc(-c2ccccc2)nn1CC1CC(c2cccnc2)=NO1 (stereo unspecified),-0.4,
Cc1nn2c(-c3ccccc3)c(-c3ccccc3)nc2[nH]c1=O,-0.5,
Cc1ccc2nc(SCC(=O)c3ccc(Cl)cc3)nc(=O)n2c1,1.6,
Cc1c(C(=O)N2CCOCC2)oc2ccc(S(=O)(=O)N3CCCC3)cc12,1.5,
O=C(c1ccc(F)cc1)c1cnc(Nc2ccccc2)s1,15.0*,HuH7 TTR inh=-5.3;TTR up confirm=0.3
Cc1ccccc1NC(=S)NCC(c1cccnc1)N1CCOCC1 (stereo unspecified),0.1,
CCOC(=O)c1nn(-c2ccccc2)c(=O)cc1SC(C)C,1.4,
Cc1c(Cl)cccc1NC(=O)[C@@H](NC(=O)c1ccccc1Cl)C(C)C,-0.5,
